D3 antag: qHTS of D3 Dopamine Receptor Antagonist: qHTS; hit rate 2.5% among 360,000; D3R cells, DiscoveRx beta-arrestin luminescence, antagonist mode; active compounds read low; max response, negative = inhibition, %; AID 652054, 2013; in the data active means max response below about -50%; inconclusive means no clear call, values can overlap the other calls; further: on the % scale 0 is the no-effect control and ±100 the full control effect
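Cells plated overnight at 1500 cells/well, then exposed to library compounds with dopamine controls for 90 minutes at 37 degrees C. DiscoveRx reagent added for 30–60 minutes at room temperature; luminescence read, quantitative HTS format.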
DRD3 agonist: qHTS of D3 Dopamine Receptor Agonist: qHTS; D3R DiscoveRx beta-arrestin cells, luminescence, 90 min; hit rate 0.58% among 410,000; max activation, %; D(3) dopamine receptor (Homo sapiens), P35462; in the data active means max activation above about 30%; further: 0% is about no effect
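Agonist-mode cell screen: cells plated at 1500/well and incubated overnight at 37 °C, then exposed to library compounds for 90 min at 37 °C. Detection reagent was added for 30–60 min at room temperature, and luminescence was read.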
ClpP mod: qHTS Assay for Activators of ClpP. ATP-dependent Clp protease proteolytic subunit (Bacillus subtilis (strain 168)), P80244. purified B. subtilis ClpP, FRET peptide cleavage, 20 min. Potency, µM (doses to about 57.5 µM), inactives show top-dose activity change, negative = active. hit rate 1.9% among 340,000. AID 651965, 2013; active means well fitted falling curve with a large enough effect; inconclusive means small, poorly fitted or top-dose-only effect; inactive means no such curve, though single readings can be large or run the other way; further: potency means the concentration at half of the fitted maximal effect; the source files actives as falling curves though it sought activators and does not explain the sign; nearly all actives have a fitted effect of over 65% in size
Target sequence (P80244 whole entry, looked up): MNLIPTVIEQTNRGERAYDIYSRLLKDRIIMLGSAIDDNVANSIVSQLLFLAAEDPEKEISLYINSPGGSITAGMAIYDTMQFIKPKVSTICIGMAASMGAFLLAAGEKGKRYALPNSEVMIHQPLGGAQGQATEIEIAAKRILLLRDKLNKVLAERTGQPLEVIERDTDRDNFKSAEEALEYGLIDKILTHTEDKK
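Buffer: 100 mM Tris/HCl pH8, 100 mM KCl, 0.05% low protease BSA, 2.5% glycerol, 0.01% Tween-20. ClpP 10 microg/mL final; 20 min RT; delta FRET normalized to ADEP and DMSO controls.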
IL1B secr inh: qHTS for Inhibitors of Inflammasome Signaling: IL-1-beta AlphaLISA Primary Screen; THP-1 LPS/ATP IL-1B secretion, AlphaLISA, 16 h; active compounds read low; activity change, % at 57.5 µM; hit rate 4.7% among 360,000; AID 743279, 2014; in the data active means activity change below about -50%; inconclusive means mostly about -30% to -49%; further: on the % scale 0 is the no-effect control and ±100 the full control effect
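Secreted IL-1B measured by AlphaLISA bead assay after 16 h compound exposure of THP-1 cells; compounds (final up to 57.5 uM) added 1 h before LPS (250 ng/mL) and ATP (1.25 mM) stimulation; lower signal means less secretion.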
DT40 TDP1 no CPT: qHTS for Inhibitors of human tyrosyl-DNA phosphodiesterase 1 (TDP1): qHTS in cells in absence of CPT | DT40 Tdp1-/- hTDP1 cells, no CPT, ATP luminescence, 48 h | AID 686978, 2013 | Potency, µM (titrated, usually from 46.2 µM), for inactives: top-dose activity change, negative = growth inhibition, hits mostly inhibitors | hit rate 15% among 420,000; further: potency means the concentration at half of the fitted maximal effect; on the % scale 0 is the no-effect control and ±100 the full control effect; nearly all actives have a fitted effect of over 55% in size
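Stably hTDP1-transfected Tdp1-null chicken DT40 cells were treated with library compounds minus camptothecin and grown for at least 48 hr at 37 °C, after which cellular ATP was quantified by luminescence.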
DT40 TDP1 CPT: qHTS for Inhibitors of human tyrosyl-DNA phosphodiesterase 1 (TDP1): qHTS in cells in presence of CPT; hit rate 12% among 420,000; Potency, µM (top dose mostly 46.2 µM), for inactives: at the highest dose activity change, negative = growth inhibition, hits mostly inhibitors; chicken DT40 Tdp1-/-;hTDP1 cells + 20 nM CPT, ATP luminescence, 48 h; further: potency means the concentration at half of the fitted maximal effect; on the % scale 0 is the no-effect control and ±100 the full control effect; nearly all actives have a fitted effect of over 55% in size
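Cell growth measured by CellTiter-Glo luminescence after a minimum 48 h, 37 C compound exposure with 20 nM CPT in Tdp1-knockout DT40 cells stably expressing hTDP1, seeded 400/well; qHTS titration format.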
Starred values were filed as active, the others as inactive; i = inactive; ? = inconclusive; . = not tested or not shown. Sampled rows, rich in hits. Any-hit rate of the full collection: about 21%. Unless noted, the call rests on the fitted dose curve; in most records, active means well fitted inhibition curve with a large enough effect; inconclusive means small, poorly fitted or top-dose-only effect; inactive means flat fitted curve, though single readings scatter.

SMILES	D3 antag	DRD3 agonist	ClpP mod	IL1B secr inh	DT40 TDP1 no CPT	DT40 TDP1 CPT
COc1cccc(C(=O)Nc2nc3ccccc3[nH]2)c1	1.5	1.0	0.0%	-19.1	?	-23.2%
O=C(Cn1c(=O)n(-c2ccccc2)c(=O)c2c3c(sc21)CCCC3)Nc1cccc(F)c1	.	-6.2	0.0%	.	-26.4%	?
CC(C)NC(=O)Cc1csc2nc(-c3ccccc3)cn12	.	4.5	-2.1%	.	13.4%	-9.7%
Cc1ccc(-c2noc(-c3ccccc3OCC(=O)Nc3ccccc3[N+](=O)[O-])n2)cc1	.	3.8	-1.8%	.	15.0%	-5.4%
COc1cccc(-c2csc(N3CCN(C(=O)C4CCCCC4)CC3)n2)c1	7.0	8.9	-3.0%	-73.1*	?	?
Cc1cccc(-c2nc3nc(C)cc(NC(C)c4ccccc4)n3n2)c1 (stereo not drawn)	.	-0.5	-3.2%	.	.	.
COc1ccc(C(=O)Nc2ccc(-n3nncc3-c3ccc(OC)c(OC)c3)cc2)cc1	.	14.4	-6.8%	.	20.6µM*	20.6µM*
CCCNC(=O)NNC(=O)c1cc(-c2ccc3c(c2)OCO3)nc2ccccc12	12.6	1.4	-8.8%	i	?	?
CCOC(=O)c1c(-c2ccccc2)nc2ccc(C)cn12	9.0	-2.7	-6.8%	10.6	16.4µM*	?
CC1CCN(c2ccc(C(=O)Nc3ccc4c(c3)OCO4)cc2[N+](=O)[O-])CC1	8.7	5.4	.	-141.0*	9.2µM*	10.3µM*
CC1(C)CC(N=Cc2c(O)n(Cc3ccc4c(c3)OCO4)c(=O)c3ccccc23)CC(C)(C)N1	?	-5.7	.	-106.7*	7.31µM*	6.51µM*
Cc1nccn1C[C@@H]1CCc2c(c3ccccc3n2C)C1=O	-79.1*	-37.6	-2.8%	3.6	?	?
COc1cc(S(=O)(=O)NC2CCCC2)ccc1F	25.2	-7.3	-2.1%	11.9	-1.0%	1.3%
Cn1cc(CN2CCCCC2C(=O)Nc2ccc(-n3cccn3)cc2)cn1 (stereo not drawn)	-9.5	-4.8	-2.9%	-22.8	8.2%	2.8%
COc1ccc(NS(=O)(=O)c2cc(OC)ccc2NC(=O)c2cc(C)oc2C)cc1	?	1.7	0.0%	41.4	2.59µM*	5.17µM*
O=C(NCc1ccccc1Cl)c1cccc(OC2CCN(C(=O)C3CC3)CC2)c1	14.8	-2.7	-1.4%	-1.9	?	16.4µM*
CCN(CC)C(=O)c1ccc(-c2nnc(OC)c3ccccc23)cc1	-9.9	5.8	.	-10.8	?	-21.0%
Cc1ccccc1OCCN(C#N)c1nc(N(C)C)nc(N(C)C)n1	-3.8	-6.6	-1.3%	-19.5	16.4µM*	?
O=C(Nc1nc(-c2ccccn2)cs1)c1ccc([N+](=O)[O-])o1	-21.5	-18.6	.	40.9	2.59µM*	4.11µM*
COC(=O)c1ccc(CN2C(=O)NC3(CCC(C)CC3)C2=O)o1 (stereo not drawn)	-64.6*	-2.8	-7.2%	-5.0	?	1.1%
COc1ccc(-n2cnnc2SCC(=O)Nc2cc(C(C)(C)C)nn2-c2ccccc2)cc1	-55.7*	9.5	-2.5%	-1.5	-7.1%	3.4%
CCCCn1c(=O)n(C)c(=O)c2c(C(F)(F)F)cc(-c3ccncc3)nc21	-23.3	0.8	?	26.5	11.2µM*	17.8µM*
Cc1cc(C)c2nc(C)cc(N/N=C/c3ccc(O)cc3)c2c1	?	-18.4	.	-98.3*	3.26µM*	3.26µM*
Cc1ccc(-c2nc3c4ccccc4[nH]c(=O)n3n2)cc1	.	0.3	-13.9%	.	?	?
Cc1cccc(C)c1Nc1nnc(SCc2nc3ccccc3s2)s1	18.7	1.7	14.1µM*	1.7	-25.5%	-11.0%
